# Screening results (PubChem BioAssay)
# hDAT+cocaine = changed human dopamine transporter uptake under cocaine IC80. actives 1.3% (n = 110,000). B-score at 10 µM. LLC-PK1 hDAT cells, [14C]-dopamine uptake with cocaine IC80; actives deviate in either direction. AID 449768;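 active means Z score or B-score, a plate-position-corrected score, falls beyond the plate's 99.7% confidence bounds, in either direction; inactive means both scores lie inside the 99.7% bounds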
# PLAP activator = activators of human placental alkaline phosphatase; AID 696; purified PLAP enzyme, luminescent substrate read-out; hits give high values; activation fold at 20 µM; actives 1.2% (n = 96,000); in the data active means activation fold above about 2
# Candida biofilm = kills Candida albicans biofilms | actives 0.14% (n = 85,000) | inhibition, % at 6 µM | C. albicans biofilm + clotrimazole, Alamar Blue;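 active means inhibition above 20%; inactive means inhibition below 20%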;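 further: preformed 24 hr biofilms exposed to compound for 48 hr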
# HePTP inh = blocks human HePTP tyrosine phosphatase. recombinant HePTP phosphatase activity, OD absorbance. inhibition, % at 20 µM. actives 0.64% (n = 110,000). AID 521; in the data active means inhibition above about 50%
# Target sequence (P35236 whole entry, looked up): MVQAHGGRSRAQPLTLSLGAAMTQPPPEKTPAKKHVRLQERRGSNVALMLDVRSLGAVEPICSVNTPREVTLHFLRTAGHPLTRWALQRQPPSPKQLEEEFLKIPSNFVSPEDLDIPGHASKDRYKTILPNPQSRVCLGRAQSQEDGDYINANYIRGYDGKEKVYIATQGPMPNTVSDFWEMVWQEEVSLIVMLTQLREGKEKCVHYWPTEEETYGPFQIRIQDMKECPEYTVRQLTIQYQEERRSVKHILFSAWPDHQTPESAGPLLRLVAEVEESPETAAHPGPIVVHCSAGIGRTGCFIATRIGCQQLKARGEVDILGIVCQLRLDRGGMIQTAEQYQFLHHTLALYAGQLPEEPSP
# D1 mod = allosterically modulates the human D1 dopamine receptor. P21728. HEK293 D1, CRE-luciferase, dopamine EC30 potentiation; actives deviate in either direction. B-score at 10 µM. actives 5.9% (n = 58,000);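 active means luminescence count or its row- and column-corrected plate score outside the 99.7% band of the plate's sample wells, on either side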
# TNAP act mid DEA = activates human TNAP at intermediate phosphate acceptor concentration; purified TNAP, CDP-star luminescence, 100 mM DEA, 30 min; hits give high values; scale: 0 levamisole-inhibited, 1 vehicle-only enzyme; activation factor at 20 µM; 64,000 tested, under 10 active; P05186; AID 813;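 active means activation factor of at least 2 at 20 µM, relative to controls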
# A number is an active result; 0 = inactive; - = no result shown. Shown is part of a subset that was picked to be rich in hits.
SMILES,hDAT+cocaine,PLAP activator,Candida biofilm,HePTP inh,D1 mod,TNAP act mid DEA
O=C(/C=C/c1ccco1)NCCCCNC(=O)/C=C/c1ccco1,-,-,-,103.2,-,-
Cc1cc(Cl)ccc1NC(=O)COc1ccccc1C,-,-,-,0,-,-
Cc1cc(NC(c2cccnc2)c2c(C)[nH]c3ccccc23)no1 (stereo not drawn),0,0,27,0,0,0
CN1CCN(c2ccc([N+](=O)[O-])c(NCCOc3ccc(Cl)cc3)c2)CC1,-,-,-,0,-,-
C=CCn1cc(C(=O)NCc2ccco2)c(=O)c2cc(S(=O)(=O)N3CCCCCC3)ccc21,3.3,0,-,0,0,0
CCn1cc(C(=O)NCc2ccco2)c(=O)c2cc(S(=O)(=O)N3CCCCCC3)ccc21,0,0,0,0,0,0
CC(=O)N1CCc2cc(S(=O)(=O)NC(CC(C)C)C(=O)N3CCc4ccccc4C3)ccc21 (stereo not drawn),0,0,0,0,0,0
CCN(CC)C(=O)c1sc(NC(=O)/C=C/c2cccs2)c(C(=O)OC(C)C)c1C,-,-,-,0,-,-
CCC1=NN(C(=O)c2ccc(OC)cc2)C(O)(c2ccncc2)C1 (stereo not drawn),-,-,-,104,-,-
COc1ccc(CC(=O)Nc2ccc(S(=O)(=O)N3CCc4ccccc43)cc2)cc1,-,-,-,0,-,-
CN(C)S(=O)(=O)c1ccc(NC(=O)N2CCN(c3cccc(C(F)(F)F)c3)CC2)cc1,0,2.1,-,-,-,-
COc1ccc(C(=O)N2CCN(Cc3ccncc3)CC2)cc1OC,-,-,-,0,-,-
Cc1ccc(NC(=O)CSc2nc3nc(C)cc(C)c3c(=O)[nH]2)cc1,0,0,0,0,3.9,0
Cc1ccccc1Nc1nc(-c2sc(NC(=O)c3cccc(Cl)c3)nc2C)cs1,1.72,0,-,-,-,-
COc1ccccc1N1CCN(CC(=O)Nc2cc(F)ccc2C)CC1,0,0,0,0,-,0
CCOc1ccc(NC(=O)c2cnsn2)cc1,0,0,0,0,-4.9,0
O=C(CN1C(=O)/C(=C/c2ccccc2Cl)SC1=S)Nc1ccc(C(=O)O)cc1,-,-,-,96.5,-,-
NS(=O)(=O)c1cccc(NC(=O)c2ccc(Cl)cc2Cl)c1,-,-,-,0,-,-
Cn1c(-c2ccc(S(=O)(=O)O)s2)nc2ccccc21,-,-,-,0,-,-
CCN(CC(=O)Nc1ccc2c(c1)OCO2)Cc1nc2ccccc2c(=O)[nH]1,0,-,0,0,0,0
Cc1ccc(S(=O)(=O)N(CC(=O)N2CCC(C)CC2)c2cccc(C)c2)cc1,0,2.2,0,-,-,-
O=C(CCN1C(=O)/C(=C\c2cccs2)SC1=S)Nc1cccc(C(=O)O)c1,-,-,-,92.9,-,-
CC1=NN(c2cccc(C(=O)O)c2)C(=O)/C1=C\c1ccc(-c2ccc([N+](=O)[O-])cc2)o1,-,-,-,0,-,-
O=C(Nc1ccc(N2CCCC2)cc1)c1cccc(F)c1,0,0,0,0,-4.9,0
Cc1ccc2nsnc2c1S(=O)(=O)N1CCCC1,0,0,0,0,0,0
SMILES,hDAT+cocaine,PLAP activator,Candida biofilm,HePTP inh,D1 mod,TNAP act mid DEA
Cc1cccnc1NC(=O)Nc1ccc(F)cc1,0,0,0,0,-2.4,0
COc1ccc(OC)c(S(=O)(=O)N2CCCCCC2)c1,-2.4,0,0,0,0,0
N#C/C(=C\c1ccccc1[N+](=O)[O-])C(N)=O,-,-,-,0,-,-
O=C(COc1ccc(Cl)cc1Cl)Nc1ccc2c(c1)oc1ccccc12,-,-,-,0,-,-
COc1cc(C(=O)Nc2ccccc2Br)cc(OC)c1OC,-,-,-,0,-,-
O=C(Nc1ccc(N2CCN(C(=O)c3ccco3)CC2)cc1)C(c1ccccc1)c1ccccc1,0,2.5,0,-,-,-
Cc1ccccc1C(=O)Nc1ccc2[nH]c(=O)[nH]c2c1,-,-,-,0,-,-
COc1ccc(NC(C)=O)cc1NC(=O)CN1CCN(C(=O)c2ccco2)CC1,0,0,-,-,-,-
CC1=NN(c2cccc(C(=O)O)c2)C(=O)/C1=C\c1ccc(-c2ccc(Cl)c(C(=O)O)c2)o1,-,-,-,101,-,-
O=C(COc1ccc(I)cc1)Nc1ccc2c(c1)oc1ccccc12,-,-,-,102,-,-
CSCCC(/C(O)=C(\C#N)c1nc2ccccc2[nH]1)N1C(=O)c2ccccc2C1=O (stereo not drawn),0,2,0,0,0,0
C#CCC(CC#C)(C(=O)OCC)C(=O)OCC,-,-,-,0,-,-
O=C(OC1CCCCC1)c1ccc2c(c1)C1C=CCC1C(C(=O)O)N2 (stereo not drawn),-,0,-,-,-,0
Nc1ccc(-c2nc3c(Cl)cc(N)cc3[nH]2)cc1,0,0,0,0,-2.6,0
O=C(CSCC(=O)Nc1ccc(F)c([N+](=O)[O-])c1)Nc1ccccc1,-,-,-,0,-,-
N#C/C(=C(/O)CCCN1C(=O)c2ccccc2C1=O)c1nc2ccccc2[nH]1,-,-,-,0,-,-
CC(=O)Nc1ccc(S(=O)(=O)N2CCN(C)CC2)cc1,0,0,0,-,-,-
COc1ccc(OC)c(S(=O)(=O)N2CCC(C(=O)N3CCN(Cc4ccccc4)CC3)CC2)c1,0,0,0,0,-5.1,0
O=C1C(C=NCc2ccccn2)=C(O)c2ccccc21,0,0,0,0,0,0
COc1ccc(NC(=O)CCCn2c(=O)[nH]c3ccccc3c2=O)cc1,0,0,0,0,0,0
CCCN1Cc2cccc(C(=O)Nc3ccc(C)cc3)c2C1=O,-8,0,0,-,-,-
Cc1ccc(S(=O)(=O)N2CCC(C(=O)N3CCC[C@H]3C(=O)NC3CCS(=O)(=O)C3)CC2)cc1 (stereo partly drawn),0,2,0,0,0,0
Cn1c(=O)oc2cc(S(=O)(=O)NCCN3CCN(c4ccccc4F)CC3)ccc21,0,0,0,0,-5.9,0
Cc1c(NC(=O)CSc2nc3ccccc3[nH]2)c(=O)n(-c2ccccc2)n1C,0,2.2,0,0,0,0
COc1cccc(/C=C2\C(=O)N(c3cccc(C(=O)O)c3)N=C2C)c1,-,-,-,65.7,-,-
SMILES,hDAT+cocaine,PLAP activator,Candida biofilm,HePTP inh,D1 mod,TNAP act mid DEA
CC(SC1CCCC1)C(=O)NC(C)(C#N)C(C)C (stereo not drawn),0,0,0,0,-2.12,0
CN(C)c1ccc(O)c2c1CC1CC3[C@@H](N(C)C)C(=O)C(C(N)=O)=C(O)[C@]3(O)C(=O)C1=C2O (stereo partly drawn),0,-,25.3,0,0,0
CN(C)c1ccc(/C=C2\SC(=S)N(/N=C/c3ccc(N(C)C)cc3)C2=O)cc1,-,-,-,0,-,-
COc1ccccc1N(CC(=O)N/N=C/c1ccc(OCC(=O)NCc2ccco2)cc1)S(=O)(=O)c1ccc(C)cc1,0,2,-,-,-,-
CC(=O)c1ccc(NC(=O)c2cnn3ccccc23)cc1,0,0,0,-,-,-
COc1ccc(OC)c(N2C(=O)CC(Cc3cc(C)cc(C)c3)C2=O)c1 (stereo not drawn),0,-,0,97,-,-
CCOC(=O)c1c(NC(=O)CCN2CCOCC2)sc2c1CC(C)(C)OC2,2.8,0,0,0,0,0
CCNC(=S)NNC(=O)CSc1nc2ccccc2n1CC,-,-,-,0,-,-
COc1ccc(-c2cc(C(F)(F)F)n3nc(C(=O)Nc4cccc(O)c4)cc3n2)cc1OC,-,-,-,0,-,-
O=C1CSC(c2cn(-c3ccccc3)nc2-c2ccccc2)N1Cc1ccc(Cl)cc1 (stereo not drawn),-,-,-,74,-,-
Cc1ccc(C2C3=C(CC(C)(C)CC3=O)Nc3n[nH]c(C)c32)cc1 (stereo not drawn),0,2,0,0,0,0
CN(C)C=Nc1ncc2c3ccccc3n(Cc3ccccc3)c2c1C#N,0,0,0,0,0,0
CCOC(=O)CCCCC(=O)c1[nH]c(=O)[nH]c1CSc1nc(C)cc(=O)[nH]1,0,2.2,0,0,0,0
